In PubChem BioAssay (Tox21):
Where “and” joins values, the source holds several entries; their conditions need not be identical. Equal entries are not always repeated. Inconclusive results are not listed. Where a structure was tested more than once in an assay, its records may differ in their call. Calls of active or inactive are those of the source. Unless noted, calls follow the shape of the dose curve; as a rule, active = well fitted curve in the direction sought with a large enough effect in the repeat runs; inconclusive = weak or mixed curves; inactive = no such curve, though single readings can be large; an effect the other way counts as inactive or inconclusive.

Assays:
[1] = target: Retinoic acid receptor RXR-alpha (Homo sapiens) (UniProt P19793); assay: qHTS assay to identify small molecule agonists of the RXR signaling pathway (AID 1159527; calls by dose curve; also: nearly all actives have a fitted effect of over 35% in size; also: potency is read from the fitted curve at half-maximal effect)
Outline: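 qHTS of the Tox21 10K library in GeneBLAzer RXR-alpha HEK 293T cells carrying a beta-lactamase reporter […]; 16 hr treatment, 9-cis retinoic acid as agonist control, FRET read-out.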

[2] = qHTS assay to identify small molecule agonists of the RXR signaling pathway - cell viability counter screen (AID 1159529); also: nearly all actives have a fitted effect of over 50% in size
Outline: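 Cell viability is measured by CellTiter-Glo luminescence, 30 min at room temperature, in wells already read for beta-lactamase. Engineered HEK 293T cells (RXR-alpha-UAS-bla) are dosed 16 hr at 37 C. Tetraoctyl ammonium bromide serves as positive control.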

[3] = qHTS assay to identify small molecule antagonists of the retinoid acid receptor (RAR) signaling pathway - cell viability counter screen (AID 1159551); also: nearly all actives have a fitted effect of over 35% in size
Outline: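 In this counter screen, the RARE-luciferase line C3RL4 was exposed for 6 h at 37 C and 5% CO2 to compounds with retinol at 1 uM final. Cellular ATP, read by luminescence, served as the viability measure.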

[4] = qHTS assay to identify small molecule agonists of the retinoic acid receptor (RAR) signaling pathway (AID 1159553); conditions: C3RL4 RARE luciferase reporter, agonist, 6 h; activation: at 73.3 µM (top of the series) unless noted; also: potency is read from the fitted curve at half-maximal effect
Outline: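 In this cell-based screen, 1,000 C3RL4 cells per well were cultured overnight, dosed with test chemicals in DMSO for 6 hr, and assessed for RARE luciferase luminescence.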

[5] = qHTS assay to identify small molecule antagonists of the estrogen related receptor (ERR) signaling pathway from Tox21 library - cell viability counter screen (AID 1224834); also: nearly all actives have a fitted effect of over 30% in size
Outline: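 Counter screen run in ERR cells (2,000 cells/well): cells pre-incubated 6 h, then treated with compounds for 17.5 h at 37 C. Fluorescence was read 30 min after CellTiter-Fluor addition.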

[6] = target: Luciferin 4-monooxygenase (Photinus pyralis) (UniProt P08659); assay: qHTS assay to identify small molecule inhibitors of firefly luciferase (AID 1224835); also: nearly all actives have a fitted effect of over 25% in size; also: potency is read from the fitted curve at half-maximal effect
Outline: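 Inhibition of purified Photinus luciferase is measured by luminescence. Substrate levels (D-luciferin, ATP) sit at their KM values. Each compound is tested in a concentration series.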

[7] = qHTS assay to identify small molecule agonists of the constitutive androstane receptor (CAR) signaling pathway - cell viability counter screen (AID 1224836); also: nearly all actives have a fitted effect of over 45% in size
Outline: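 Counter screen multiplexed with the CAR reporter readout: HepG2 cells co-transfected with hCAR and the CYP2B6-2.2kb construct receive a 15-concentration compound series and 0.75 uM PK11195 (final), then CellTiter-Fluor fluorescence is read after 23 h.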

[8] = qHTS assay to identify small molecule antagonists of the constitutive androstane receptor (CAR) signaling pathway - cell viability counter screen (AID 1224837); also: nearly all actives have a fitted effect of over 45% in size
Outline: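 CITCO at 50 nM final was added alongside compounds (15 concentrations) to double-stable hCAR/CYP2B6-2.2kb HepG2 cells. Following 23 hr at 37 C, cell viability was quantified by CellTiter-Fluor fluorescence intensity.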

[9] = qHTS assay to identify small molecule antagonists of the estrogen related receptor signaling pathway with the pleiotropic PPARgamma coactivator (PGC) from Tox21 10K library - cell viability counter screen (AID 1224840; active = well fitted cell-killing curve with a large enough effect in the repeat runs, not every such curve was filed as active; also: nearly all actives have a fitted effect of over 40% in size)
Outline: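 Readout: fluorescence intensity from CellTiter-Fluor after 30 min at 37 C/5% CO2. Preceded by 17.5 h treatment of PGC/ERR cells with DMSO-dissolved compounds, added 6 h post-seeding.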

[10] = qHTS assay to identify small molecule agonists of the hypoxia (HIF-1) signaling pathway - cell viability counter screen (AID 1224844; calls by dose curve; also: nearly all actives have a fitted effect of over 50% in size)
Outline: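 In this counter screen, HRE-bla ME-180 cell viability after 17 hrs of compound exposure at 37C was read by CellTiter-Glo luminescence, multiplexed with the beta-lactamase reporter measurement.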

[11] = qHTS assay to identify small molecule agonists of H2AX (AID 1224845; active = well fitted activation curve with a large enough effect in the signal ratio in the repeat runs, not every such curve was filed as active; the % refers to the signal ratio)
Outline: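 Phospho-H2AX Ser139 measured by HTRF (ex 320 nm; em 665 and 620 nm) after 24 hr antibody incubation. Compounds, 15 concentrations, 0.76% DMSO, were applied to CHO-K1 cells for 3hr at 37C before lysis.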

[12] = qHTS assay to identify small molecule agonists of the hypoxia (HIF-1) signaling pathway (AID 1224846; active = well fitted activation curve with a large enough effect in the signal ratio in the repeat runs, not every such curve was filed as active; the % refers to the signal ratio)
Outline: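 ME-180 HRE-bla reporter cells; compounds in DMSO, 17 h at 37C; read-out beta-lactamase via CCF4-AM FRET.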

[13] = qHTS assay to identify small molecule agonists of H2AX - cell viability counter screen (AID 1224847; calls by dose curve; also: top concentration of the series differs between compounds; nearly all actives have a fitted effect of over 30% in size)
Outline: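 We seed wild-type CHO-K1 cells overnight, treat them for 3 hr at 37C with compounds in 15-concentration series, and quantify remaining viability by CellTiter-Glo luminescence.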

[14] = target: Nuclear receptor subfamily 1 group I member 3 (Homo sapiens) (UniProt Q14994); assay: qHTS assay to identify small molecule antagonists of the constitutive androstane receptor (CAR) signaling pathway (AID 1224838); also: nearly all actives have a fitted effect of over 40% in size
Outline: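 Inhibition of CITCO-driven (50 nM final) CYP2B6 reporter expression is measured in HepG2 cells stably carrying hCAR. Fifteen compound concentrations are applied for 24 h at 37 C, followed by luciferase luminescence.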

[15] = target: Nuclear receptor subfamily 1 group I member 3 (Homo sapiens) (UniProt Q14994); assay: qHTS assay to identify small molecule agonists of the constitutive androstane receptor (CAR) signaling pathway (AID 1224839); also: nearly all actives have a fitted effect of over 15% in size; also: potency is read from the fitted curve at half-maximal effect
Outline: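 A 15-concentration quantitative screen uses HepG2 cells co-transfected stably with human CAR and CYP2B6-2.2kb reporter. Treatment lasts 24 h with 0.75 uM PK11195 final present; ONE-Glo luminescence is the signal.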

[16] = target: Thyrotropin receptor (Homo sapiens) (UniProt P16473); assay: qHTS assay to identify small molecule agonists of the thyroid stimulating hormone receptor (TSHR) signaling pathway (AID 1224843; calls by dose curve; also: nearly all actives have a fitted effect of over 45% in size)
Outline: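 Agonist activity read as cAMP rise via d2/cryptate HTRF competition, 1 h room-temperature detection, in HEK293 cells expressing TSHR. Fifteen-point titrations, each run in triplicate, with a 30 min room-temperature incubation beforehand.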

[17] = qHTS assay to identify small molecule antagonists of the estrogen related receptor signaling pathway with the pleiotropic PPARgamma coactivator (PGC) from Tox21 10K library (AID 1224841; call rule not given here; also: actives are mostly falling curves and most rising ones were filed inactive; nearly all actives have a fitted effect of over 50% in size; also: potency is read from the fitted curve at half-maximal effect)
Outline: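 One-Glo luminescence, measured after half an hour at room temperature, quantified reporter output of PGC/ERR cells. These had been plated at 2,000 per well, incubated 6 h, dosed with compounds in DMSO, then kept 18 h at 37 C.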

[18] = qHTS assay to identify small molecule antagonists of the estrogen related receptor (ERR) signaling pathway - cell viability counter screen (AID 1224818)
Outline: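 Viability of ERR cells, CellTiter-Fluor fluorescence; 17.5 h compound exposure at 37 C, DMSO vehicle; 30 min reagent incubation at 37 C/5% CO2.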

[19] = qHTS assay to identify small molecule antagonists of the estrogen related receptor signaling pathway with the pleiotropic PPARgamma coactivator (PGC) cell viability counter screen (AID 1224822)
Outline: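 17.5 h compound treatment of PGC/ERR cells at 37 C; readout CellTiter-Fluor fluorescence; run alongside the PGC/ERR antagonist screen to flag cytotoxic compounds.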

Measured: Potency

Sequence of Nuclear receptor subfamily 1 group I member 3 (Homo sapiens) (Q14994 whole entry, looked up): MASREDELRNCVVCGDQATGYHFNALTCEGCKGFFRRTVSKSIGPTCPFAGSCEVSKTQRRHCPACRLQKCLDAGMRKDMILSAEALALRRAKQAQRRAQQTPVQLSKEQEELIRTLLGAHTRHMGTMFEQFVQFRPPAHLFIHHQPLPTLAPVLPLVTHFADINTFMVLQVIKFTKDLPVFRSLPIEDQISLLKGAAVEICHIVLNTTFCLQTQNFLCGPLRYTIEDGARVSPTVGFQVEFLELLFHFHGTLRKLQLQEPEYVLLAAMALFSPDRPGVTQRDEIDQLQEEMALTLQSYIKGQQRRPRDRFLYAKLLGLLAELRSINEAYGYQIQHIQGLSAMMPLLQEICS
Sequence of Thyrotropin receptor (Homo sapiens) (P16473 whole entry, looked up): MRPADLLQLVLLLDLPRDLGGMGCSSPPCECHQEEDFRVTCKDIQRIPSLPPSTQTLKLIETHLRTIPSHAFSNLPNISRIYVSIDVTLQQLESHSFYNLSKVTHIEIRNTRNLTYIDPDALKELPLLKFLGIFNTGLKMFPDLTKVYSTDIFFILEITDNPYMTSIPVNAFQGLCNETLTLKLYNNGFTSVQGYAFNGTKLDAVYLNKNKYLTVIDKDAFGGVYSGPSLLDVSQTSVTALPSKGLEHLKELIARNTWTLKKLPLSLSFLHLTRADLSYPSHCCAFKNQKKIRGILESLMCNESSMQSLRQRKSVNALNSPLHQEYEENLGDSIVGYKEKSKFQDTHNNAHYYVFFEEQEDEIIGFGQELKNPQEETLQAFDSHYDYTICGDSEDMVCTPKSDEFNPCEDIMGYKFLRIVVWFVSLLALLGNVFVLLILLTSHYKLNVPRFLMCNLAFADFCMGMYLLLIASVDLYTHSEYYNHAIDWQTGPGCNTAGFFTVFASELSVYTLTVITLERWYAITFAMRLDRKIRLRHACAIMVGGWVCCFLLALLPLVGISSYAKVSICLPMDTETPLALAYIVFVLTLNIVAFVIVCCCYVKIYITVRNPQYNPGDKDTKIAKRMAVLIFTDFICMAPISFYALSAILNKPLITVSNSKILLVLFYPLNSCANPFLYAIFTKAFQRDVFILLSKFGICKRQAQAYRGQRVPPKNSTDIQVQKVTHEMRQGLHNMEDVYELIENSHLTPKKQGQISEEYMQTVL
Sequence of Retinoic acid receptor RXR-alpha (Homo sapiens) (P19793 whole entry, looked up): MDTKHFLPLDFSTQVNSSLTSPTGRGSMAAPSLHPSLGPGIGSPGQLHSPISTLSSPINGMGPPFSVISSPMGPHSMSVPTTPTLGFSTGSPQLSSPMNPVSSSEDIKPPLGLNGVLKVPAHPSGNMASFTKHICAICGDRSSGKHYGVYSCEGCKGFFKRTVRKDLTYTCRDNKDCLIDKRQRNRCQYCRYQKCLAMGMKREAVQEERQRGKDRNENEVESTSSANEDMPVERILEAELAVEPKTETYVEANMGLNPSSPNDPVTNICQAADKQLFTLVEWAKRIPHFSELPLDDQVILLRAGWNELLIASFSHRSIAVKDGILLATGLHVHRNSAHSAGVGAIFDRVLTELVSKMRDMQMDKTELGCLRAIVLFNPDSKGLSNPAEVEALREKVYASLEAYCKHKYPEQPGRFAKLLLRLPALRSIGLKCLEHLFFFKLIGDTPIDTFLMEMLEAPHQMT
Sequence of Luciferin 4-monooxygenase (Photinus pyralis) (P08659 whole entry, looked up): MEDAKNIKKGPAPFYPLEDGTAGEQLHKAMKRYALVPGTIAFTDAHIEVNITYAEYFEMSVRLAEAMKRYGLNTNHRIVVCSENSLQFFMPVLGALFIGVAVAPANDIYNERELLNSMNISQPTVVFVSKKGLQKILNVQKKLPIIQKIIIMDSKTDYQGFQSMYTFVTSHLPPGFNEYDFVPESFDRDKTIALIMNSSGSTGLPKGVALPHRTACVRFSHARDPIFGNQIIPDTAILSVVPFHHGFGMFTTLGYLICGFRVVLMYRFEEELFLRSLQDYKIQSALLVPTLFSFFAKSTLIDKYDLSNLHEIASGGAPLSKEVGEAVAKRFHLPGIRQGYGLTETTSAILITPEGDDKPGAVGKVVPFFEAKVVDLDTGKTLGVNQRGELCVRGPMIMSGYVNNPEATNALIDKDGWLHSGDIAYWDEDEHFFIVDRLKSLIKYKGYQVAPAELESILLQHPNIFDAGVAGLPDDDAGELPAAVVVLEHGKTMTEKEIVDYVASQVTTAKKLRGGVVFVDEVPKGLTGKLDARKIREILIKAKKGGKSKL

CCCCCCCCCl
inactive: [1] | [2] | [3] | [4] | [5] | [6] | [7] | [8] | [9] | [10] | [11] | [12] | [13]

Cc1cc(Cl)ccc1O
inactive: [1] | [2] | [3] | [4] | [5] | [6] | [7] | [8] | [14] | [15] | [9] | [16] | [10] | [12]

CCc1cccc(C)c1N(C(=O)CCl)C(C)COC (stereo unspecified)
active: [15] 25.7 µM and 15.4 µM | [17] 45.8 µM and 24.3 µM
inactive: [1] | [2] | [3] | [4] | [5] | [7] | [8] | [14] | [9] | [10] | [11] | [12] | [13]

O=C(NC(=O)c1c(F)cccc1F)Nc1cc(Cl)c(OC(F)(F)C(F)C(F)(F)F)cc1Cl (stereo unspecified)
inactive: [1] | [2] | [3] | [4] | [5] | [7] | [8] | [14] | [15] | [9] | [17] | [16] | [10] | [11] | [12] | [13]

c1ccc(OP(Oc2ccccc2)Oc2ccccc2)cc1
inactive: [1] | [2] | [3] | [5] | [6] | [7] | [8] | [14] | [15] | [9] | [10] | [12] | [13]

Nc1ccc(Oc2ccc(N)cc2)cc1
inactive and 63.3 µM (active): [6]
inactive: [1] | [2] | [3] | [5] | [7] | [8] | [14] | [15] | [9] | [17] | [16] | [10] | [12] | [13]

O=S(=O)(c1ccc(O)cc1)c1ccc(O)cc1
inactive: [1] | [2] | [3] | [4] | [5] | [6] | [7] | [8] | [14] | [15] | [9] | [10] | [12] | [13]

CCCCCOC(=O)c1ccccc1C(=O)OCCCCC
inactive: [1] | [2] | [3] | [5] | [6] | [7] | [8] | [14] | [15] | [9] | [10] | [11] | [12] | [13]

CC(NC(C)(C)C)C(=O)c1cccc(Cl)c1 (stereo unspecified)
inactive: [1] | [2] | [3] | [18] | [19] | [5] | [6] | [7] | [8] | [9] | [10] | [11] | [13]

O=c1n(Cl)c(=O)n(Cl)c(=O)n1Cl
inactive: [1] | [2] | [3] | [4] | [5] | [6] | [7] | [8] | [14] | [15] | [9] | [10] | [12] | [13]

CC(=O)C=C(C)C
inactive: [1] | [2] | [3] | [4] | [5] | [7] | [8] | [14] | [15] | [9] | [17] | [10] | [11] | [12] | [13]

CC(C)OC(=O)Nc1ccccc1
inactive: [1] | [2] | [3] | [5] | [7] | [8] | [14] | [9] | [17] | [10] | [12] | [13]
active: [4] 30.7 µM | [6] 40 µM and 35.6 µM

CON(C)C(=O)Nc1ccc(Cl)c(Cl)c1
inactive: [1] | [2] | [3] | [5] | [7] | [8] | [14] | [9] | [17] | [10] | [12] | [13]
active: [4] 24.3 µM | [15] 61.4 µM and 54.5 µM

CC(C)OC(=O)Nc1cccc(Cl)c1
inactive: [1] | [2] | [3] | [5] | [7] | [8] | [9] | [17] | [10] | [12]
active: [4] 6.11 µM | [6] 31.3 µM and 35.6 µM

CC(C)N1C(=O)c2ccccc2NS1(=O)=O
inactive: [1] | [2] | [3] | [4] | [5] | [6] | [7] | [8] | [9] | [17] | [10] | [11] | [12] | [13]

O=Cc1cccc(Oc2ccccc2)c1
inactive: [1] | [2] | [3] | [4] | [5] | [6] | [7] | [8] | [14] | [15] | [9] | [16] | [10] | [11] | [12] | [13]

CCC[CH2][Sn]([Cl])([Cl])[Cl]
active: [17] 31.1 µM
inactive: [1] | [2] | [3] | [5] | [6] | [7] | [8] | [14] | [15] | [9] | [10] | [11] | [12] | [13]

Cc1ccccc1O
inactive: [1] | [2] | [3] | [4] | [5] | [6] | [7] | [8] | [14] | [15] | [9] | [10] | [12] | [13]

CC(C)C#N
9.26 µM (active) and inactive: [1]
inactive: [2] | [3] | [4] | [5] | [6] | [7] | [8] | [14] | [15] | [9] | [16] | [10] | [11] | [12] | [13]
